What all share (test): log2 fold change, soluble protein after heating vs DMSO (PISA); higher = thermal stabilisation; K562 cells, 10 uM, 30 min; active = over 0.2 and 3.5 SD of the protein, either way, in both replicates (recomputed)
The target of one test is AAGAB (UniProt Q6PD74). The procedure, abridged: (§1)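 K562 cells at 2×10^6 cells/mL were treated with 10 μM compound for 30 min. Aliquots were heated for 3 min across 48°C-58°C, pooled, and extracted in PBS with 0.5% NP-40 at 4°C; soluble protein was the supernatant after 21,000xg for 90 min. Soluble protein was quantified by TMTpro 16plex LC-MS/MS with channel sums equalised, and reported as log2 fold change in thermal stability against DMSO controls, with values from duplicates.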
AAGAB, sequence (Q6PD74 whole entry, looked up): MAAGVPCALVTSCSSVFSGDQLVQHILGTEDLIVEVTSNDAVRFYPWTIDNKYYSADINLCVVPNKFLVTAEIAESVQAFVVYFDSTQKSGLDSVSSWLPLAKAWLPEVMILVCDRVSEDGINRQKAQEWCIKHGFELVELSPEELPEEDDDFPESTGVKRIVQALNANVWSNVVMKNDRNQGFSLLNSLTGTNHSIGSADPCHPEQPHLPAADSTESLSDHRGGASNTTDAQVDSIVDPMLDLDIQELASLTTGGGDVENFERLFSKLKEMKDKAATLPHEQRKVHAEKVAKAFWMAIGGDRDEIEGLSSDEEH

Test [1] has as its target AAK1 (UniProt A0A096LP25). The essentials: as §1
The target in test [2] is AAK1 (UniProt Q2M2I8). The procedure, abridged: as §1
AAK1 (UniProt Q2M2I8), sequence (Q2M2I8 whole entry, looked up): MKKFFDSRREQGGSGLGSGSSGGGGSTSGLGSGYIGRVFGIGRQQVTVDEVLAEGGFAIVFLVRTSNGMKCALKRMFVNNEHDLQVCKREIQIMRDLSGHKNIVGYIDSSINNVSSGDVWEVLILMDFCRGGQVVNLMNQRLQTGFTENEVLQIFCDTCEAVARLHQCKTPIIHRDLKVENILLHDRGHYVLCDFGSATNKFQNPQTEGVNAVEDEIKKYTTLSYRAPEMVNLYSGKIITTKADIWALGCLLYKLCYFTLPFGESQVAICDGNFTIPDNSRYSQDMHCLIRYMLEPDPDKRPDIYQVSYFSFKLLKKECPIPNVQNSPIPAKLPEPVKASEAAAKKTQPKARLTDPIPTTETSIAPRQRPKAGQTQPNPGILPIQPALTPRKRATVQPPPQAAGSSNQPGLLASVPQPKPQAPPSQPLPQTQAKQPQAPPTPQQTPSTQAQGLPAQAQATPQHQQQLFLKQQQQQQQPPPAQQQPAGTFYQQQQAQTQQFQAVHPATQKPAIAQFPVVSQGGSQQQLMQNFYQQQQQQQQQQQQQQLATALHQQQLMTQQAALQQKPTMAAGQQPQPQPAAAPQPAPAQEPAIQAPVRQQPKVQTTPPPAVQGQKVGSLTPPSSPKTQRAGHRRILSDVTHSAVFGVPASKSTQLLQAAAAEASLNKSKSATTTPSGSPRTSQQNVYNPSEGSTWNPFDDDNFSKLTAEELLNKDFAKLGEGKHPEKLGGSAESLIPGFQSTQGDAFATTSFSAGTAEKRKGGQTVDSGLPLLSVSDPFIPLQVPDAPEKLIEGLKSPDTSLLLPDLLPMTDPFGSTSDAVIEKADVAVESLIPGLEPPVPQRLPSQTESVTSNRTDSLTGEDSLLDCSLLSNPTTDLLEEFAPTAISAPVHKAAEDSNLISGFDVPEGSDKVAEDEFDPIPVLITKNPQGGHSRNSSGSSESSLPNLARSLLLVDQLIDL

Of roughly 7,900 targets only a part is listed; those with a hit were picked by preference. About 0.6% of all pairs of compound and target were hits. Values without a mark were called inactive.

As for `O=C(O)c1ccc2c(c1)nc(Nc1cccc(Cl)c1)c1ccncc12` [silmitasertib], the log2 fold change is 0.071 with AAGAB, -0.072 with AAK1 [1] and 0.153 with AAK1 [2].

With `CC(C)c1cnn2c(NCc3ccccc3)cc(NCCCCCCN)nc12`, the log2 fold change with AAGAB was -0.099; with AAK1 [1], -0.145; with AAK1 [2], -0.043.

For the compound `O=C(CCCCCCNC(=O)c1cnc(N(c2ccccc2)c2ccccc2Cl)nc1)NO` [citarinostat], the log2 fold change was 0.024 with AAGAB, -0.014 with AAK1 [1] and -0.015 with AAK1 [2].

For `COc1ccc(Cn2ccc3ccc(C(=O)NO)cc32)cc1`, the log2 fold change in the test with AAGAB is -0.017; with AAK1 [1], -0.089; with AAK1 [2] it was 0.048.

As for `COC(=O)[C@H](CCSC)NC(=O)c1ccc(NC[C@@H](N)CS)cc1-c1ccccc1`, the values for the log2 fold change in the test with AAGAB, in the test with AAK1 [1] and with AAK1 [2] were -0.029, 0.023 and -0.044, respectively.

Consider `COc1cc2ncnc(Nc3ccc(F)c(Cl)c3)c2cc1OCCCN1CCOCC1` [gefitinib], for which the log2 fold change with AAGAB was -0.027; in the test with AAK1 [1], -0.049; with AAK1 [2], -0.097.

Take `CCCS(=O)(=O)Nc1ccc(F)c(C(=O)c2c[nH]c3ncc(-c4ccc(Cl)cc4)cc23)c1F` [vemurafenib]: the log2 fold change with AAGAB was -0.012; with AAK1 [1], -0.016; in the test with AAK1 [2], 0.147.

Take `NC(=O)Nc1cc(-c2cccc(F)c2)sc1C(=O)N[C@H]1CCCNC1`: the results for the log2 fold change in the test with AAGAB, with AAK1 [1] and with AAK1 [2] were -0.071, 0.318 and 0.28, respectively.

As to `CN1CCN(c2nc(C3=C(c4c[nH]c5ccccc45)C(=O)NC3=O)c3ccccc3n2)CC1` [sotrastaurin], the log2 fold change in the test with AAGAB was 0.007; with AAK1 [1], -0.005; in the test with AAK1 [2], -0.196.

Turning to `CN1CCC(CNc2ccc3ncc(-c4cccc(OC(F)(F)F)c4)n3n2)CC1`, the log2 fold change was -0.228 in the test with AAGAB, 0.332 with AAK1 [1] and 0.27 with AAK1 [2].

With `CC(C)C[C@@H](C=O)NC(=O)[C@H](CC(C)C)NC(=O)[C@H](CC(C)C)NC(=O)OCc1ccccc1`, the figures for the log2 fold change with AAGAB, in the test with AAK1 [1] and with AAK1 [2] were 0, 0.065 and -0.061, respectively.

For `NCC(=O)Nc1ccc(-n2nc(C(F)(F)F)cc2-c2ccc3c(ccc4ccccc43)c2)cc1`, the results for the log2 fold change with AAGAB, with AAK1 [1] and with AAK1 [2] were -0.011, -0.085 and 0.045, respectively.

Turning to `CS(=O)(=O)N1CCN(Cc2cc3nc(-c4cccc5[nH]ncc45)nc(N4CCOCC4)c3s2)CC1` [pictilisib], the figures for the log2 fold change with AAGAB, in the test with AAK1 [1] and in the test with AAK1 [2] were 0.039, 0.16 and 0.087, respectively.

For `CNc1nc(-c2ccc3c(N)n[nH]c3c2)cc(N2C[C@@H](C(=O)NC3CCCCC3)CC[C@H]2C)n1`, the log2 fold change is -0.084 with AAGAB, 0.244 with AAK1 [1] and 0.252 with AAK1 [2].

Consider `CC(=O)c1cnc2ccc(-c3cc(Cl)c(O)c(Cl)c3)nc2c1N[C@H]1CC[C@H](CN(C)C)CC1`, for which the log2 fold change with AAGAB was 0.077; with AAK1 [1] it was 0.319; with AAK1 [2] it was 0.366.

For `COC(=O)N[C@@H](C)CNc1nccc(-c2cn(C(C)C)nc2-c2cc(Cl)cc(NS(C)(=O)=O)c2F)n1` [encorafenib], the log2 fold change with AAGAB was 0.045; with AAK1 [1], 0.033; in the test with AAK1 [2], -0.047.

On to `CCn1cc(-c2ccnc3[nH]c(-c4cccc(CN(C)C)c4)cc23)c(-c2ccc(NC(=O)N(C)C)cc2)n1`, for which the log2 fold change in the test with AAGAB is -0.018; with AAK1 [1] it was -0.031; with AAK1 [2], -0.141.

Consider `COc1cc(Nc2ncc3c(n2)-c2ccc(Cl)cc2C(c2c(F)cccc2OC)=NC3)ccc1C(=O)O` [alisertib], for which the figures for the log2 fold change with AAGAB, with AAK1 [1] and in the test with AAK1 [2] were 0.062, 0.002 and 0.576, respectively.

`CC[C@H](C)n1cc(C)c2c(C(=O)NCc3c(C)cc(C)[nH]c3=O)cc(-c3ccc(N4CCNCC4)nc3)cc21`: the log2 fold change with AAGAB was 0.058; with AAK1 [1], -0.005; with AAK1 [2] it was -0.013.

With `Cc1ncc(-c2ccnc(Nc3ccc(S(C)(=O)=O)cc3)n2)n1C(C)C`, the log2 fold change with AAGAB was 0.008; with AAK1 [1], 0.028; in the test with AAK1 [2], 0.219.

Turning to `CC1=C(C(=O)Nc2cc3cn[nH]c3cc2F)C(c2ccc(C(F)(F)F)cc2)CC(=O)N1` (stereo not given), the log2 fold change with AAGAB is -0.004; with AAK1 [1] it was -0.113; with AAK1 [2], -0.055.

`CC(C)N(C[C@H]1O[C@@H](n2cnc3c(N)ncnc32)[C@H](O)[C@@H]1O)[C@H]1C[C@@H](CCc2nc3cc(C(C)(C)C)ccc3[nH]2)C1` [pinometostat]: the log2 fold change in the test with AAGAB was 0.147; with AAK1 [1] it was -0.033; with AAK1 [2], -0.05.

For `Cc1cc(Nc2cc(CN3CCOCC3)c3nc(C)c(Cc4ccc(Cl)cc4F)n3n2)n[nH]1` [gandotinib], the log2 fold change was -0.026 in the test with AAGAB, 0.103 with AAK1 [1] and 0.091 in the test with AAK1 [2].

On to `CNC(=O)c1ccc(Nc2ncc(C(F)(F)F)c(NCc3nccnc3N(C)S(C)(=O)=O)n2)cc1` [defactinib], for which the log2 fold change with AAGAB was -0.187; with AAK1 [1], 0.037; in the test with AAK1 [2], -0.106.

With `Cn1cc(-c2ccc3nnc(C(F)(F)c4ccc5ncccc5c4)n3n2)cn1`, the log2 fold change with AAGAB was -0.121; with AAK1 [1], -0.079; in the test with AAK1 [2], -0.086.

As for `O=C1NC(=O)C(c2cnc3ccccn23)=C1c1cn2c3c(cc(F)cc13)CN(C(=O)N1CCCCC1)CC2`, the log2 fold change was -0.109 with AAGAB, -0.159 with AAK1 [1] and 0.238 in the test with AAK1 [2].

For `CN(CCOc1ccc(C[C@@H]2SC(=O)NC2=O)cc1)c1ccccn1` (racemic) [rosiglitazone], the log2 fold change in the test with AAGAB is 0.029; with AAK1 [1] it was 0.107; in the test with AAK1 [2], 0.04.

On to `CC(C)(O)CC(=O)NCCn1ccc2ncnc(Nc3ccc(Oc4cccc(C(F)(F)F)c4)c(Cl)c3)c21`, for which the log2 fold change with AAGAB is -0.146; with AAK1 [1], -0.034; with AAK1 [2], 0.

For `CCN(CCCOc1ccc2c(Nc3cc(CC(=O)Nc4cccc(F)c4)[nH]n3)ncnc2c1)CCOP(=O)(O)O` [barasertib], the log2 fold change was 0.068 with AAGAB, -0.004 with AAK1 [1] and -0.034 with AAK1 [2].

`CC[C@@H]1C(=O)N(C)c2cnc(Nc3ccc(C(=O)NC4CCN(C)CC4)cc3OC)nc2N1C1CCCC1`: the results for the log2 fold change with AAGAB, in the test with AAK1 [1] and with AAK1 [2] were -0.106, -0.086 and 0.078, respectively.

On to `C/C(=N\NC(=O)c1cccc(S(=O)(=O)N2CCOCC2)c1)c1cc(Cl)ccc1O`, for which the log2 fold change with AAGAB is 0.088; with AAK1 [1] it was -0.092; with AAK1 [2] it was -0.055.

Regarding `FC(F)(F)c1ccc(/C=C/c2nc(COc3ccc(CCCCn4ccnn4)cc3)co2)cc1` [mubritinib], the log2 fold change is 0.017 in the test with AAGAB, -0.124 in the test with AAK1 [1] and -0.066 with AAK1 [2].

For the compound `Cc1cc(Nc2cc(N3CCN(C)CC3)nc(Sc3ccc(NC(=O)C4CC4)cc3)n2)n[nH]1` [tozasertib], the log2 fold change with AAGAB is 0.029; with AAK1 [1] it was 0.152; with AAK1 [2], 0.211.

In the case of `O=C1NC(=O)/C(=C\c2ccc3nccnc3c2)S1`, the log2 fold change was 0.027 with AAGAB, 0.107 in the test with AAK1 [1] and 0.033 with AAK1 [2].

As for `O=C(CCCCCCC(=O)Nc1ccccc1)NO` [vorinostat], the log2 fold change is -0.009 with AAGAB, -0.007 with AAK1 [1] and 0.074 with AAK1 [2].

Regarding `CNC(=O)c1ccccc1Nc1nc(Nc2ccc(N3CCOCC3)cc2OC)ncc1Cl`, the results for the log2 fold change in the test with AAGAB, in the test with AAK1 [1] and in the test with AAK1 [2] were 0.112, 0.333 and 0.281, respectively.

`NC1(c2ccc(-c3nc4ccn5c(=O)[nH]nc5c4cc3-c3ccccc3)cc2)CCC1`: the log2 fold change with AAGAB is -0.174; with AAK1 [1] it was 0.048; with AAK1 [2], -0.027.

With `COc1cccc2cc(-c3nc([C@H]4CC[C@H](C(=O)O)CC4)n4ncnc(N)c34)[nH]c12`, the log2 fold change with AAGAB was -0.045; with AAK1 [1], 0.129; with AAK1 [2], 0.022.

Take `C[C@@H](N)c1ccc(C(=O)Nc2ccnc3[nH]ccc23)cc1`: the log2 fold change with AAGAB was 0.084; with AAK1 [1], 0.365; in the test with AAK1 [2], 0.412 (active).

On to `Cc1ccc(Sc2cncc3sc(C(N)=O)cc23)cc1`, for which the log2 fold change with AAGAB is -0.012; in the test with AAK1 [2], 0.032.

`Oc1cc(-c2nc(-c3ccccc3)[nH]c2-c2ccncc2)ccc1Cl`: the results for the log2 fold change with AAGAB, with AAK1 [1] and with AAK1 [2] were 0.066, 0.017 and 0.073, respectively.

For `CC[C@H](C)[C@H](NC(=O)[C@H]([C@@H](C)CC)N(C)C(C)=O)C(=O)N[C@H](C(=O)N[C@@H](CC(C)C)C(=O)[C@@]1(C)CO1)[C@@H](C)O` [epoxomicin], the log2 fold change with AAGAB is 0.006; in the test with AAK1 [1], -0.098; in the test with AAK1 [2] it was 0.031.

Turning to `CCCCN(Cc1ccc(C(=O)NO)cc1)C(=O)Nc1ccccc1` [Nexturastat A], the log2 fold change with AAGAB is 0.109; with AAK1 [1] it was 0.068; with AAK1 [2], -0.021.

On to `Cc1ccc(-n2nc(C(C)(C)C)cc2NC(=O)Nc2ccc(OCCN3CCOCC3)c3ccccc23)cc1` [doramapimod], for which the log2 fold change with AAGAB was 0.017; with AAK1 [1] it was -0.013; with AAK1 [2] it was -0.095.

Regarding `Cc1cccc(-c2[nH]c(C(C)(C)C)nc2-c2ccc3nccnc3c2)n1`, the log2 fold change was -0.036 in the test with AAGAB, 0 with AAK1 [1] and 0.015 with AAK1 [2].

`CON(C)C(=O)N1N=C(c2cc(F)ccc2F)S[C@@]1(CCCN)c1ccccc1` [filanesib]: the values for the log2 fold change in the test with AAGAB, with AAK1 [1] and with AAK1 [2] were 0.041, -0.01 and -0.108, respectively.

Regarding `CCCS(=O)(=O)Nc1ccc(F)c(C(=O)c2c[nH]c3ncc(Cl)cc23)c1F`, the log2 fold change was 0.144 with AAGAB and -0.028 with AAK1 [2].

Turning to `C[C@@H](Oc1cc(-c2cnn(C3CCNCC3)c2)cnc1N)c1c(Cl)ccc(F)c1Cl` [crizotinib], the log2 fold change with AAGAB was -0.134; with AAK1 [1], 0.124; with AAK1 [2], 0.169.

For `c1cc(OCCN2CCCCC2)cc(-c2n[nH]c3ccc(-c4nnc[nH]4)cc23)c1`, the figures for the log2 fold change in the test with AAGAB, with AAK1 [1] and with AAK1 [2] were -0.158, 0.142 and 0.052, respectively.

For the origin of these results see the supplement of paper PMC10849652.
